# In all, about 220,000 compounds went through this assay and about 530 (0.24%) were called active. Cut-off read from the data, not from the text of the source: active = inhibition above about 13%; inconclusive = no clear call, values can overlap the other calls; inactive = below that. The list comes from a sample in which actives are over-represented; it also holds similar structures and randomly drawn compounds. Potency and affinity values are given separately.
# Biological target: Bifunctional protein GlmU (Mycobacterium tuberculosis (strain ATCC 25618 / H37Rv)) (UniProt P9WMN3)
# Assay: inhibition of mycobacterial GlmU enzyme – biochemical, glucosamine-1-phosphate acetyltransferase (AID 1376);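 note: 0% = complete reaction with vehicle and 100% = reaction without substrate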
# Conditions: M. tuberculosis GlmU acetyltransferase enzyme assay; active compounds read high;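 tested at 30 µM in the primary screen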
# Bifunctional protein GlmU (Mycobacterium tuberculosis (strain ATCC 25618 / H37Rv)), sequence (P9WMN3 whole entry, looked up): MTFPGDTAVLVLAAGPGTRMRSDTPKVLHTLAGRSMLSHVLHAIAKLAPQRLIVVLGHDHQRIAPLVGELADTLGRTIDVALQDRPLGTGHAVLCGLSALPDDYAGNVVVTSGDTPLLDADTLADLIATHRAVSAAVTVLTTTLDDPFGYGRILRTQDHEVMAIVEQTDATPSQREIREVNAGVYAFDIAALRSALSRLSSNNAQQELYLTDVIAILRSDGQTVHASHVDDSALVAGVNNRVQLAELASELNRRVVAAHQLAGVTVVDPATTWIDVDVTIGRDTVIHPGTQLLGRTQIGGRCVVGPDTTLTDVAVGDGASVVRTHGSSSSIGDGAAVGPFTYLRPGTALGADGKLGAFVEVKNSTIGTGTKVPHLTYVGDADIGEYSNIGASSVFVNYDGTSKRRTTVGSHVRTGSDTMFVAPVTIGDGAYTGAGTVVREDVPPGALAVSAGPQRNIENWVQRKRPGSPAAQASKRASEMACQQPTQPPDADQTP
row,SMILES,inhibition
1,COCCCN1C(=O)CS/C1=N\S(=O)(=O)c1ccccc1,5.52% (inactive)
2,Cc1ccc2c(c1)sc1nc(=O)n(-c3ccc(Cl)cc3)c(=O)n12,2.07% (inactive)
3,CC(=O)c1cc(F)c(N2CCN(C(=O)COc3ccccc3F)CC2)cc1C,1.65% (inactive)
4,O=C(CCCOc1ccc(Cl)cc1Cl)NCc1ccncc1,2.06% (inactive)
5,Cc1ccc(C(=O)NC(C)CCc2ccccc2)cc1[N+](=O)[O-] (stereo not given),3.64% (inactive)
6,CCOC(=O)CC1C(=O)NCCN1C(=O)Nc1ccccc1 (stereo not given),-2.01% (inactive)
7,O=c1cc2c(=O)oc3cc(O)c(O)oc3c2c(O)c1O,16.8% (active)
8,O=C(O)CCSc1nc2ccccc2s1,13.3% (active)
9,COCCCNc1nc2nonc2nc1N1CCN(C2CCCC2)CC1,-4.2% (inactive)
10,COc1ccc(-c2c3c(=O)n(C)c(=O)n(C)c3cn2-c2cccc(OC)c2)cc1,14% (active)
11,COc1ccc(CN(CC2CCC(C(=O)O)CC2)C(=S)Nc2ccc(C)c(Cl)c2)cc1 (stereo not given),5.02% (inactive)
12,C=CCn1c(-c2c(C)nc3cc(C)ccn23)n[nH]c1=S,0.98% (inactive)
13,S=c1[nH]nc(COc2cccc(Cl)c2)n1Cc1ccccc1,2.34% (inactive)
14,CC12CCC(C(=O)NCCc3ccccc3)(OC1=O)C2(C)C (stereo not given),0.84% (inactive)
15,COc1ccc(NCN2C(=O)C3C4C=CC(C4)C3C2=O)cc1 (stereo not given),0.26% (inactive)
16,O=c1c2c([nH]c3ccccc13)CCCC2,1.46% (inactive)
17,COc1ccc(/C=N/NC(=O)CCN2CCCCC2c2cccnc2)cc1Cn1cc([N+](=O)[O-])cn1 (stereo not given),12.8% (active)
18,COCCn1c(SCC(=O)c2[nH]c(C)c(C(C)=O)c2C)nc2ccccc21,3.37% (inactive)
19,CN(C)c1ccc(/C=C2\C(=N)N3C(=NC2=O)Sc2cc(S(C)(=O)=O)ccc23)cc1,-6.57% (inactive)
20,CCOC(=O)c1cnc(SCC(=O)c2ccc3c(c2)OCCO3)nc1N,-5.31% (inactive)
21,O=[n+]1c2c(n([O-])c3c1CCC3)CCCC2,-2.34% (inactive)
22,CC1(C)CC(=O)C(C=Nc2ccc(Cl)cn2)=C(O)C1,13.9% (active)
23,COc1ccc(CS(=O)/C(Cl)=C(/Cl)C(=O)Nc2ccc(OC)nc2)cc1 (stereo not given),14.6% (active)
24,CCOC(=O)NC(NCc1ccccc1)(C(F)(F)F)C(F)(F)F,-2.58% (inactive)

row,SMILES,inhibition
1,O=C/C(=C\Nc1ccccn1)c1nc2cc(Cl)ccc2o1,-1.58% (inactive)
2,CCCCCCNCc1c(F)cccc1Cl,-1.27% (inactive)
3,COC(=O)c1cc(-c2ccccc2)n[nH]1,1.61% (inactive)
4,CCOC(=O)c1sc(Nc2ccccc2Cl)nc1C,1.72% (inactive)
5,CN1CCN(C(=S)NC(=O)c2ccc(C(C)(C)C)cc2)CC1,0.68% (inactive)
6,N/C(=N\S(=O)(=O)c1cc(C(F)(F)F)cc(C(F)(F)F)c1)c1ccccc1,4.74% (inactive)
7,N#Cc1nc(Cc2cccc3ccccc23)oc1N1CCC(C(N)=O)CC1,1.98% (inactive)
8,CC1=NN(c2ccccc2)C(=O)/C1=C/c1c(O)[nH]c(=S)[nH]c1=O,-4.55% (inactive)
9,CCOC(=O)C1CCN(c2c(NCc3ccc(N(C)C)cc3)c(=O)c2=O)CC1,14.4% (active)
10,CC1(C)CC(=O)C(/C=N/c2ccccn2)=C(O)C1,0.36% (inactive)
11,O=C(CCN1CCCC1)c1cccs1,-0.97% (inactive)
12,O=C(O)c1cccc2c1C(=O)c1ccccc1C2=O,-4.06% (inactive)
13,Cc1nc(S/C(=C/c2ccc(-c3ccc(C(=O)O)cc3)o2)C(=O)O)n[nH]1,11.3% (inactive)
14,COc1ccc(C(=O)N2CCCC(c3nc(-c4cccs4)no3)C2)cc1 (stereo not given),-2.88% (inactive)
15,COc1ccc(/C=N/N=C2/NC(=O)C(CC(=O)O)S2)cc1OS(=O)(=O)c1ccccc1 (stereo not given),3.56% (inactive)
16,O=C(CSC1CN(C(c2ccccc2)c2ccccc2)C1)N/N=C/c1ccccc1,1.05% (inactive)
17,Cn1cnc([N+](=O)[O-])c1Oc1ccc2ccccc2c1,-3.73% (inactive)
18,COc1ccc(N=c2ssnc2Cl)cc1,5.49% (inactive)
19,Cc1ccc(/C(O)=C2\C(=O)C(=O)N(CC(C)O)C2c2ccccn2)cc1 (stereo not given),-0.84% (inactive)
20,Cc1cc(/C=C2/C(=N)N3C(c4ccccc4)=CSC3=NC2=O)c(C)n1-c1ccccc1,-4.29% (inactive)
21,CN/N=C(\Cc1nc2ccccc2[nH]1)c1ccc([N+](=O)[O-])cc1,2.32% (inactive)
22,Cc1cc(C)c(C#N)c(SCC(=O)c2cccs2)n1,3.22% (inactive)
23,CCCC(=O)NNc1cc(=O)c2c(=O)n(C)c(=O)n(C)c2[nH]1,-0.71% (inactive)
24,O=c1oc2ccccc2c(Nc2ccc(O)cc2)c1[N+](=O)[O-],13.3% (active)

row,SMILES,inhibition
1,Cc1cc(Cl)c(OCCN2C(=O)NC(C)(C)C2=O)c(Br)c1,-1.37% (inactive)
2,Cc1ccc(OCC(=O)N2CCOCC2)c([N+](=O)[O-])n1,-0.37% (inactive)
3,CS(=O)(=O)N(CC(=O)Nc1ccc(F)cc1F)c1cccc([N+](=O)[O-])c1,14.6% (active)
4,Cc1c(Cl)cccc1NS(=O)(=O)c1ccc2c(c1)C1C=CCC1C(c1ccc(C(=O)O)cc1)N2 (stereo not given),23.6% (active)
5,Cc1nc2ccccc2cc1C(=O)N/N=C/c1cccc([N+](=O)[O-])c1,1.15% (inactive)
6,CCN(CC)CCN(Cc1cc2ccc(C)cc2[nH]c1=O)C(=O)NC1CCCCC1,14.2% (active)
7,Cc1ccc(NC(=O)N2CCC(NC(=O)C(C)(C)C)CC2)cc1,2.86% (inactive)
8,CCOC(=O)c1nnn(-c2nc(OC)nc(N3CCCCC3)n2)c1-c1ccccc1,1.53% (inactive)
9,O=C(O)C(Cc1ccccc1)N1C(=O)/C(=C/c2ccccc2)SC1=S (stereo not given),7.96% (inactive)
10,CC(Nc1nc(-c2ccc3c(c2)NC(=O)CO3)cs1)c1ccccc1 (stereo not given),-7.09% (inactive)
11,O=C(O)CCSCC(=O)c1ccc2c(c1)OCCO2,-0.32% (inactive)
12,Cc1ccc(CCNC(=O)CCS(=O)(=O)c2ccc(Br)cc2)cc1,-0.29% (inactive)
13,COCCCNC(=O)c1cc(C)nc2ccc(F)cc12,1.65% (inactive)
14,Cc1cc(Cl)ccc1OCC(=O)OCC(=O)Nc1ccc(F)c([N+](=O)[O-])c1,4.62% (inactive)
15,COc1ccc(C(Nc2ccc(S(=O)(=O)NCC3CCCO3)cc2)C(=O)NC(C)(C)C)cc1OC (stereo not given),-2.66% (inactive)
16,CCOc1ccc(N(CC(=O)NCC2CCCO2)C(=O)CCC(=O)Nc2nccs2)cc1 (stereo not given),-0.08% (inactive)
17,CCN(CC)S(=O)(=O)c1cc(NC(=O)Cc2n[nH]c(=O)c3ccccc23)ccc1C,7.13% (inactive)
18,Cc1cc(C)n2c(SCCN3C(=O)c4ccccc4C3=O)nnc2n1,0.6% (inactive)
19,C/C=C/C(=O)N1CC2(CC(c3cccc(NC(=O)/C(C)=C/C)c3)=NO2)C[C@H]1C(N)=O (stereo not given in full),3.31% (inactive)
20,Cc1noc(C)c1COC(=O)C(c1ccccc1)c1ccccc1,-2.73% (inactive)
21,C=CCn1c(=O)c2ccccc2n2c(SCC(N)=O)nnc12,-2.87% (inactive)
22,Cn1c(SCC(=O)N/N=C/C=C/c2ccco2)nc2ccccc21,13% (active)
23,Cc1ccc(-n2c(N)c(C(=O)N3CCOCC3)sc2=S)cc1,-2.93% (inactive)
24,COc1ccc(CC(=O)N/N=C/c2ccc(-c3cccc(C(=O)O)c3)o2)cc1OC,9.43% (inactive)

row,SMILES,inhibition
1,O=C(c1ccccc1)N1CCN(c2ccc([N+](=O)[O-])c(NCc3cccnc3)c2)CC1,-14.7% (inactive)
2,c1cncc(-c2nnc3n2CCC3)c1,-0.26% (inactive)
3,CCN(CCNC(=O)Cn1cc2c(n1)CCCC2)c1ccccc1,-0.86% (inactive)
4,Clc1ccc(-c2csc(Nc3cccnc3)n2)cc1,-1.87% (inactive)
5,CCn1c2ccccc2c2cc(/C=N/n3c(-c4cc(C)[nH]n4)n[nH]c3=S)ccc21,2.92% (inactive)
6,C=CCOc1c(CNc2ccc(C(=O)O)cc2)cccc1OCC,-3.36% (inactive)
7,Cn1c(SCC(=O)N2CCOCC2)nnc1-c1ccc2ncccc2c1,13.7% (active)
8,COC(=O)c1c(C)n(-c2ccc(C)cc2)c2ccc(O)cc12,-3.11% (inactive)
9,Nc1c(C(=O)NC2CC2)sc2nc3c(c(-c4ccco4)c12)CC/C3=C/c1ccco1,16.9% (active)
10,CC(=O)Oc1ccccc1N(C(C)=O)S(=O)(=O)c1cccc([N+](=O)[O-])c1,2.75% (inactive)
11,Cc1occc1C(=O)N/N=C/c1ccccc1[N+](=O)[O-],-3.47% (inactive)
12,O=c1[nH]c(=S)[nH]c(O)c1C(c1ccccn1)c1c(O)[nH]c(=S)[nH]c1=O,9.35% (inactive)
13,CCN(CC)CCOC(c1ccccc1)c1ccc(C)cc1 (stereo not given),13.5% (active)
14,COc1ccc(CNC(=O)CCSCc2cccc(Cl)c2)cc1,3.22% (inactive)
15,CCc1cc2c(SCC(=O)C(C#N)=C3N(C)c4ccccc4N3C)ncnc2s1,15% (active)
16,O=[N+]([O-])c1ccc(N2CCNCC2)cc1Sc1nc2ccccc2[nH]1,-3.78% (inactive)
17,Cc1ccc(-n2cccc2/C=C2/NC(=O)N(CC(=O)Nc3cccc(C)c3)C2=O)cc1,10.8% (inactive)
18,CCN(CC)CCC(C)OC(c1ccccc1)c1ccccc1 (stereo not given),-5.59% (inactive)
19,Cc1ccc(C(=O)N/C(=C\c2ccccc2)C(=O)NCc2cccnc2)cc1,-0.7% (inactive)
20,C(=N/N1CCN(c2ccccc2)CC1)/c1ccncc1,-0.53% (inactive)
21,CCn1c(SCC(=O)OCC(=O)N2c3ccccc3NC(=O)C2(C)C)nnc1-c1ccco1,3.17% (inactive)
22,COc1cc(C(=S)N2CCCC2)cc(Cl)c1OCC(=O)Nc1ccc(C)cc1C,-4.86% (inactive)
23,O=C(O)COc1c(Cl)cc(/C=C2\NC(=O)NC2=O)cc1Br,3.85% (inactive)
